# Unmarked numbers belong to inactive results. Inconclusive results are not listed. Entries that show only a call come without a potency. Activity calls are given as the source filed them. Unless noted, the call rests on the fitted dose curve; in most records, active means well fitted curve in the direction sought with a large enough effect in the repeat runs; inconclusive means weak or mixed curves; inactive means no such curve, though single readings can be large; an effect the other way counts as inactive or inconclusive.
# What was measured:
# [1] = qHTS assay to identify small molecule agonists of H2AX (AID 1224845; active means well fitted activation curve with a large enough effect in the signal ratio in the repeat runs, not every such curve was filed as active; the % refers to the signal ratio)
# In short: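 Wild-type CHO-K1 cells, plated overnight, exposed 3hr at 37C to 15 concentrations (0.76% DMSO final). Lysed, then HTRF anti-pH2AX (S139) cryptate and anti-H2AX-d2 antibodies, 24 hr room temperature; 665/620 nm emission read.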
# [2] = qHTS assay to identify small molecule agonists of the hypoxia (HIF-1) signaling pathway (AID 1224846; active means well fitted activation curve with a large enough effect in the signal ratio in the repeat runs, not every such curve was filed as active; the % refers to the signal ratio)
# In short: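 Agonist mode reporter screen. ME-180 cells stably expressing bla under HRE control received test compounds in DMSO for 17 hrs (37C, 5% CO2), and beta-lactamase activity was then detected with the CCF4-AM FRET substrate.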
# [3] = qHTS assay to identify small molecule agonists of H2AX - cell viability counter screen (AID 1224847; calls by dose curve; further: nearly all actives have a fitted effect of over 30% in size; further: potency means the concentration at half of the fitted maximal effect)
# In short: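 CHO-K1 wt, 1000 cells/well, o/n 37C; cpds 15 conc, 3 h 37C, 0.76% DMSO; CellTiter-Glo, 30 min RT, luminescence.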
# [4] = qHTS assay to identify small molecule antagonists of the estrogen related receptor (ERR) signaling pathway from Tox21 library (AID 1224848); further: nearly all actives have a fitted effect of over 50% in size
# In short: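 Quantitative high-throughput format: ERR reporter cells (2,000/well) pre-incubated 6 h, treated 18 h at 37 C with compounds in DMSO alongside positive and negative controls, then read by ONE-Glo luminescence.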
# [5] = qHTS assay to identify small molecule agonists of the estrogen related receptor (ERR) signaling pathway from Tox21 library (AID 1224849; calls by dose curve; further: nearly all actives have a fitted effect of over 15% in size); settings: ERR reporter cell line, ONE-Glo luciferase, 18 h; at 92.4 µM (top of the series) unless noted
# In short: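 Quantitative HTS in agonist format: NTP ERR cell line, compounds transferred in DMSO after 6 h plating, 18 h incubation at 37 C, ONE-Glo luminescence endpoint.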
# [6] = qHTS RealTime-Glo MT Cell Viability Assay in HepG2 cells - 24 hour (AID 1224867); further: nearly all actives have a fitted effect of over 50% in size
# In short: (§1)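 Cell number in HepG2 cultures estimated from NanoLuc luminescence generated by metabolic reduction of a prosubstrate by living cells. The homogeneous, nonlytic format allowed repeated reads at 0, 8, 16, 24, 32 and 40 h of compound exposure.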
# [7] = qHTS RealTime-Glo MT Cell Viability Assay in HEK293 cells - 32 hour (AID 1224868); further: nearly all actives have a fitted effect of over 50% in size; further: potency means the concentration at half of the fitted maximal effect
# In short: (§2)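 Homogeneous bioluminescent viability format in HEK293 cells (600 cells/well). Following 5 h at 37 C/5% CO2, 23 nL compound was pintooled; the signal was measured repeatedly during 40 h incubation.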
# [8] = A CellTox Green Cytotoxicity Assay to monitor cytotoxicity in HEK293 cells - 0 hour (AID 1224869); further: nearly all actives have a fitted effect of over 50% in size
# In short: (§3)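 Dead-cell fluorescence measured kinetically: asymmetric cyanine dye, HEK293, 600 cells/well, 5 h settle, 23 nL cpd/DMSO, 37 C, reads 0–40 h every 8 h.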
# [9] = qHTS RealTime-Glo MT Cell Viability Assay in HepG2 cells - 40 hour (AID 1224870); further: nearly all actives have a fitted effect of over 50% in size
# In short: (§4)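 HepG2 cells (600/well) mixed with RealTime-Glo MT reagent, settled 5 h at 37 C/5% CO2 before compound addition. Nonlytic NanoLuc luminescence from viable-cell prosubstrate reduction read repeatedly during 40 h treatment at 37 C.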
# [10] = A CellTox Green Cytotoxicity Assay to monitor cytotoxicity in HEK293 cells - 40 hour (AID 1224871); further: nearly all actives have a fitted effect of over 45% in size; further: potency means the concentration at half of the fitted maximal effect
# In short: as §3
# [11] = qHTS RealTime-Glo MT Cell Viability Assay in HEK293 cells - 16 hour (AID 1224872); further: nearly all actives have a fitted effect of over 50% in size; further: potency means the concentration at half of the fitted maximal effect
# In short: as §2
# [12] = qHTS RealTime-Glo MT Cell Viability Assay in HepG2 cells - 8 hour (AID 1224873); further: nearly all actives have a fitted effect of over 55% in size
# In short: as §4
# [13] = qHTS RealTime-Glo MT Cell Viability Assay in HEK293 cells - 40 hour (AID 1224874); settings: RealTime-Glo luminescence; max response: stronger effect = lower value; further: nearly all actives have a fitted effect of over 50% in size; further: potency means the concentration at half of the fitted maximal effect
# In short: (§5)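 600 HEK293 cells per well, dispensed already mixed with RealTime-Glo MT reagents. Compound dosing came 5 h later. The same wells were read for luminescence at 0, 8, 16, 24, 32 and 40 h of exposure at 37 C.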
# [14] = A CellTox Green Cytotoxicity Assay to monitor cytotoxicity in HEK293 cells - 24 hour (AID 1224875); further: nearly all actives have a fitted effect of over 45% in size; further: potency means the concentration at half of the fitted maximal effect
# In short: as §3
# [15] = A CellTox Green Cytotoxicity Assay to monitor cytotoxicity in HepG2 cells - 16 hour (AID 1224876); further: nearly all actives have a fitted effect of over 45% in size
# In short: (§6)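 First, HepG2 cells (600/well) mixed with reagent were plated; second, after 5 h at 37 C they received compounds via pintool; third, fluorescence was measured at 0 h through 40 h at 8 h intervals.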
# [16] = A CellTox Green Cytotoxicity Assay to monitor cytotoxicity in HepG2 cells - 24 hour (AID 1224878); further: nearly all actives have a fitted effect of over 45% in size
# In short: as §6
# [17] = A CellTox Green Cytotoxicity Assay to monitor cytotoxicity in HepG2 cells - 40 hour (AID 1224879); further: nearly all actives have a fitted effect of over 40% in size
# In short: as §6
# [18] = qHTS RealTime-Glo MT Cell Viability Assay in HEK293 cells - 0 hour (AID 1224880); further: nearly all actives have a fitted effect of over 45% in size; further: potency means the concentration at half of the fitted maximal effect
# In short: as §5
# [19] = qHTS RealTime-Glo MT Cell Viability Assay in HepG2 cells - 32 hour (AID 1224877); further: nearly all actives have a fitted effect of over 55% in size
# In short: as §1
# [20] = qHTS assay to identify small molecule agonists of the hypoxia (HIF-1) signaling pathway - cell viability counter screen (AID 1224844; calls by dose curve; further: nearly all actives have a fitted effect of over 50% in size)
# In short: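 Viability counter screen: HRE-bla ME-180 cells plated 5 hrs before compound addition, treated 17 hrs at 37C and 5% CO2, then CellTiter-Glo added after the FRET reporter read; luminescence after 30 min.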
compound,measurement,setting,value
CCCCCCCCC(CO)CCCCCC (stereo not drawn),Potency,[1],inactive
same,outcome,[2],inactive
same,Potency,[3],inactive
same,Potency,[4],inactive
same,"activity change, positive = activation",[5],4.04%
same,Potency,[6],inactive
same,Potency,[7],inactive
same,Potency,[8],inactive
same,Potency,[9],inactive
same,Potency,[10],inactive
same,Potency,[11],inactive
same,Potency,[12],inactive
same,max response,[13],1.58%
same,Potency,[14],inactive
same,Potency,[15],inactive
same,Potency,[16],inactive
same,Potency,[17],inactive
same,Potency,[18],inactive
Cc1occc1S,Potency,[1],inactive
same,outcome,[2],inactive
same,Potency,[3],inactive
same,Potency,[4],inactive
same,"activity change, positive = activation",[5],9.5%
same,Potency,[6],inactive
same,Potency,[7],inactive
same,Potency,[8],inactive
same,Potency,[9],inactive
same,Potency,[10],inactive
same,Potency,[12],inactive
same,Potency,[14],inactive
same,Potency,[19],inactive
same,Potency,[16],inactive
same,Potency,[17],inactive
same,Potency,[18],inactive
CCOC(=O)CC(C)C,Potency,[1],inactive
same,outcome,[2],inactive
same,Potency,[3],inactive
same,Potency,[6],inactive
same,Potency,[7],inactive
same,Potency,[8],inactive
same,Potency,[9],inactive
same,Potency,[10],inactive
same,Potency,[11],inactive
same,Potency,[12],inactive
same,Potency,[14],inactive
same,Potency,[15],inactive
same,Potency,[16],inactive
same,Potency,[18],inactive
CC(C)(C)c1cc(CO)cc(C(C)(C)C)c1O,Potency,[1],inactive
same,outcome,[2],inactive
same,"activity change, positive = activation",[5],-33.2%
same,Potency,[6],inactive
same,Potency,[8],inactive
same,Potency,[9],inactive
same,Potency,[10],inactive
same,Potency,[12],inactive
same,Potency,[15],inactive
same,Potency,[19],inactive
same,Potency,[16],inactive
same,Potency,[17],inactive
same,Potency,[18],inactive
CCOc1cc(OCC)c(C(=O)CCC(=O)O)cc1OCC,Potency,[1],inactive
same,outcome,[2],inactive
same,Potency,[3],inactive
same,Potency,[6],inactive
same,Potency,[8],inactive
same,Potency,[9],inactive
same,Potency,[10],inactive
same,Potency,[12],inactive
same,Potency,[15],inactive
same,Potency,[19],inactive
same,Potency,[16],inactive
same,Potency,[17],inactive
same,Potency,[18],inactive
O=C(c1ccccc1)c1ccc2n1CCC2C(=O)O (stereo not drawn),Potency,[20],inactive
same,Potency,[3],inactive
same,Potency,[6],inactive
same,Potency,[7],inactive
same,Potency,[8],inactive
same,Potency,[9],inactive
same,Potency,[10],inactive
same,Potency,[11],inactive
same,Potency,[12],inactive
same,max response,[13],0.683%
same,Potency,[15],inactive
same,Potency,[19],inactive
same,Potency,[16],inactive
same,Potency,[17],inactive
same,Potency,[18],inactive
CCCCCCCCCO,Potency,[1],inactive
same,outcome,[2],inactive
same,Potency,[3],inactive
same,Potency,[4],inactive
same,"activity change, positive = activation",[5],5.42%
same,Potency,[6],inactive
same,Potency,[7],inactive
same,Potency,[8],inactive
same,Potency,[9],inactive
same,Potency,[11],inactive
same,Potency,[12],inactive
same,max response,[13],18.9%
same,Potency,[15],inactive
same,Potency,[19],inactive
same,Potency,[16],inactive
same,Potency,[17],inactive
CCCCCCCCCCCCCCC1CO1 (stereo not drawn),Potency,[1],inactive
same,outcome,[2],inactive
same,Potency,[3],inactive
same,Potency,[6],inactive
same,Potency,[7],inactive
same,Potency,[8],inactive
same,Potency,[9],inactive
same,Potency,[10],inactive
same,Potency,[11],inactive
same,Potency,[12],inactive
same,max response,[13],0.82%
same,Potency,[14],inactive
same,Potency,[15],inactive
same,Potency,[16],inactive
same,Potency,[17],inactive
same,Potency,[18],inactive
CCCCCOC(=O)c1ccc(O)cc1,Potency,[1],inactive
same,Potency,[3],114 µM (active)
same,Potency,[4],inactive
same,"activity change, positive = activation",[5],37.7% (active)
same,Potency,[6],inactive
same,Potency,[7],44.2 µM (active)
same,Potency,[8],inactive
same,Potency,[9],inactive
same,Potency,[10],49.6 µM (active)
same,Potency,[11],44.2 µM (active)
same,Potency,[12],inactive
same,Potency,[14],49.6 µM (active)
same,Potency,[19],inactive
same,Potency,[18],inactive
CC1(C)CCC(C)(C)c2cc(NC(=O)c3ccc(C(=O)O)cc3)ccc21,Potency,[3],inactive
same,Potency,[6],inactive
same,Potency,[8],inactive
same,Potency,[9],inactive
same,Potency,[10],inactive
same,Potency,[12],inactive
same,Potency,[14],inactive
same,Potency,[15],inactive
same,Potency,[16],inactive
same,Potency,[17],inactive
Cc1cc(O)ccc1N,outcome,[2],inactive
same,"activity change, positive = activation",[5],-16.6%
same,Potency,[6],inactive
same,Potency,[7],49.2 µM (active)
same,Potency,[8],inactive
same,Potency,[9],inactive
same,Potency,[10],34.9 µM (active)
same,Potency,[11],49.2 µM (active)
same,Potency,[13],43.9 µM (active)
same,Potency,[14],34.9 µM (active)
same,Potency,[19],inactive
same,Potency,[16],inactive
same,Potency,[18],12.4 µM (active)
CC(=O)CC(=O)c1ccccc1,outcome,[2],inactive
same,Potency,[3],inactive
same,Potency,[4],inactive
same,"activity change, positive = activation",[5],14.5%
same,Potency,[6],inactive
same,Potency,[8],inactive
same,Potency,[9],inactive
same,Potency,[10],inactive
same,Potency,[11],inactive
same,Potency,[12],inactive
same,Potency,[14],inactive
same,Potency,[15],inactive
same,Potency,[19],inactive
same,Potency,[16],inactive
same,Potency,[17],inactive
same,Potency,[18],inactive
OCC1CC2CC1C1CCC(CO)C21 (stereo not drawn),Potency,[1],inactive
same,Potency,[3],inactive
same,Potency,[4],inactive
same,"activity change, positive = activation",[5],-2.51%
same,Potency,[6],inactive
same,Potency,[7],inactive
same,Potency,[8],inactive
same,Potency,[9],inactive
same,Potency,[10],inactive
same,Potency,[11],inactive
same,max response,[13],-17.3%
same,Potency,[15],inactive
same,Potency,[19],inactive
same,Potency,[16],inactive
same,Potency,[17],inactive
same,Potency,[18],inactive
N#CCCNCCC#N,Potency,[1],inactive
same,Potency,[3],inactive
same,Potency,[6],inactive
same,Potency,[8],inactive
same,Potency,[9],inactive
same,Potency,[10],inactive
same,Potency,[11],inactive
same,Potency,[12],inactive
same,max response,[13],6.76%
same,Potency,[14],inactive
same,Potency,[15],inactive
same,Potency,[19],inactive
same,Potency,[16],inactive
same,Potency,[17],inactive
same,Potency,[18],inactive
C[C@H](CCC(=O)O)[C@H]1CC[C@H]2[C@@H]3[C@H](O)C[C@@H]4C[C@H](O)CC[C@]4(C)[C@H]3CC[C@]12C,Potency,[1],inactive
same,Potency,[3],inactive
same,Potency,[4],inactive
same,Potency,[6],inactive
same,Potency,[8],inactive
same,Potency,[9],inactive
same,Potency,[12],inactive
same,Potency,[14],inactive
same,Potency,[15],inactive
same,Potency,[19],inactive
same,Potency,[16],inactive
same,Potency,[17],inactive
same,Potency,[18],inactive

# Source: PubChem BioAssay (Tox21)
